The list is not random: actives were taken first. Their share in the collection is about 2.8%.
SENP6 block = inhibitors of human SENP6 protease; 1.8% of 330,000 active; Recombinant SENP6 catalytic domain, aminoluciferin luminescence; Q9GZR1; inhibition, % at 10 µM;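 active = inhibition above about 50% at the single tested dose, limit read from the data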
Target sequence (Q9GZR1 628-1112 limits assumed): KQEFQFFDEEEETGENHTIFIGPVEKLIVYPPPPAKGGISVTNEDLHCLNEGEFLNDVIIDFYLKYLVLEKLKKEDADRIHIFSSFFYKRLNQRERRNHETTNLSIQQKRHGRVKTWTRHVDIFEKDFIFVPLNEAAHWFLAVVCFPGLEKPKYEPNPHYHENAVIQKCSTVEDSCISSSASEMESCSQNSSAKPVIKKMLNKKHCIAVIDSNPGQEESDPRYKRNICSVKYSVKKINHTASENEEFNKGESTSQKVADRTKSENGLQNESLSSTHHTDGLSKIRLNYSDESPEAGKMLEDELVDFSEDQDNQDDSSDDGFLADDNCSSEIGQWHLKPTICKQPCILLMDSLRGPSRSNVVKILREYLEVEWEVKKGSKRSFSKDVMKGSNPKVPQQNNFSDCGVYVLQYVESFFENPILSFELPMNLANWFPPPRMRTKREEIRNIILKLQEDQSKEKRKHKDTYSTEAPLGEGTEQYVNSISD
SENP7 block = SENP7 protease inhibition | recombinant SENP7, Z-RLRGG-aminoluciferin luminescence, 40 min | inhibition, % at 5 µM | 1.5% of 330,000 active;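 active = inhibition above about 50% at the single test dose, limit read from the data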
Platelet DG rel = platelet dense granule release activity. 0.22% of 300,000 active. human platelet-rich plasma, SFLLRN dense granule ATP release, luminescence. inhibition, %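 (compounds screened at 7.5 µM in platelet-rich plasma)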. AID 1663;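 active = mean replicate score, as percent of positive control, at or above 50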
SENP8 block-1 = SENP8 protease inhibition. inhibition, % at 10 µM. purified SENP8, Z-RLRGG-aminoluciferin cleavage, luminescence. 1.2% of 330,000 active. Q96LD8; in the data active = inhibition above about 50%
SENP8 block-2 = SENP8 (human) protease inhibition; recombinant SENP8, Nedd8 substrate fluorescence; inhibition, % at 20 µM; 0.64% of 360,000 active; AID 602440; in the data active = inhibition mostly above about 40%, no sharp cut-off; inactive = mostly below about 27%
HSP90 inh = HSP90 refolding inhibition in rabbit reticulocyte lysate; luciferase refolding luminescence, 3 h; inhibition, % at 5.6 µM; 0.91% of 290,000 active; AID 1789;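 active = inhibition above the screen-wide mean plus 3 SD, computed separately per campaign, cut at about 16% in these data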;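 note: inhibitors lower the luminescence because luciferase stays unfolded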
SENP8 conf = confirmation of human SENP8 protease inhibitors. AID 488912. Recombinant SENP8, Z-RLRGG-aminoluciferin luminescence, 60 min. 40% of 6,200 active. inhibition, % at 12.5 µM. shares compounds with SENP7 block;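 active = mean inhibition across replicates above about 50%, limit read from the data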
SENP6 confirm = confirmation of human SENP6 protease inhibitors. shares compounds with SENP7 block. AID 488915. recombinant SENP6, Z-RLRGG-aminoluciferin luminescence. inhibition, % at 12.5 µM. 58% of 6,200 active
SENP7 conf = human SENP7 inhibition, confirmed. shares compounds with SENP7 block. recombinant SENP7, Z-RLRGG-aminoluciferin luminescence, 40 min. inhibition, % at 12.5 µM. 69% of 6,200 active
Casp3 select = inhibits human caspase-3 in SENP selectivity test. shares compounds with SENP7 block. purified caspase-3, Z-DEVD-aminoluciferin luminescence, 60 min. inhibition, % at 12.5 µM. 60% of 6,200 active. AID 488918;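 active = mean inhibition above about 50%, limit read from the data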
SENP luc ctr = interferes with luciferase luminescence in SENP counter-screen | AID 488919 | shares compounds with SENP7 block | 39% of 6,200 active | inhibition, % at 12.5 µM | Pre-incubated SENP8/Z-RLRGG-aminoluciferin, luciferase luminescence interference;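 active = mean inhibition above about 50% when retested at one dose, limit read from the data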
Numbers stand for hits; 0 = inactive; - = not tested or not shown.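 Rule for the calls, unless noted: active = mean inhibition above about 50% in the one-dose retest (limit read from the data); inactive = the rest.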

SMILES	SENP6 block	SENP7 block	Platelet DG rel	SENP8 block-1	SENP8 block-2	HSP90 inh	SENP8 conf	SENP6 confirm	SENP7 conf	Casp3 select	SENP luc ctr
Cc1ccccc1NC(=O)c1cc2ccccc2o1	84.9	71.0	0	67.4	0	0	70.8	70.5	91.6	85.1	78.6
Cc1ccsc1C1NC(=O)c2c(sc3c2CCCC3)N1 (stereo not given)	74	54	0	0	0	0	0	68	82	53	0
O=C(Nc1cccc2ccccc12)c1cccc(F)c1	0	0	0	0	0	0	-	-	-	-	-
Cc1nonc1C(=O)N/N=C/c1ccc(O)cc1O	97	100	96	0	0	0	98	98	102	98	97
Cc1cc(C)cc(NC(=S)Nc2cccc3cnccc23)c1	80.5	0	-	80.9	0	0	0	0	0	0	0
CCCC(C)(C)C(=O)N1CCC1(C)C(=O)NS(=O)(=O)c1ccccc1Cl (stereo not given)	-	-	-	-	0	-	-	-	-	-	-
Cc1ccc(S(=O)(=O)N(C)C)cc1NC(=O)CCNC(=O)c1ccco1	0	0	0	0	0	0	-	-	-	-	-
Cc1oc2ccc(OCc3ccc(Cl)cc3)cc2c1C(=O)O	78	0	0	59	0	0	79	80	93	66	60
C[C@H]1COC(=O)[C@@H](Cc2ccc(F)cc2)C/C=C\C[C@@H](CC(=O)N[C@@H](CO)Cc2ccccc2)C(=O)N1	0	0	-	0	0	-	-	-	-	-	-
OC(COCC1COc2ccccc2O1)CN1CCc2ccccc2C1 (stereo not given)	0	0	0	0	0	0	-	-	-	-	-
COc1cccc(C(=O)O[C@H]2[C@H](C)NS(=O)(=O)[C@H]3C[C@@H]4C=C[C@]23O4)c1	68	0	-	0	0	-	0	0	0	0	0
COc1cc([N+](=O)[O-])ccc1N/C=C/C(=O)c1cccs1	86.5	97.3	0	52.8	0	0	0	55.4	0	0	0
CN(C)c1ccc(C(=O)/C=C/c2ccccc2)cc1	84	79	0	63	0	0	0	0	56	0	0
C=C(CCO)C1=CCN(S(=O)C(C)(C)C)[C@H]1CCO (stereo not given in full)	-	-	-	-	0	-	-	-	-	-	-
N/C(=N\OC(=O)c1cccs1)c1cccc(Br)c1	0	88	0	80	0	0	87	89	99	90	82
Cc1ccc(-n2[nH]c(=O)c3cccnc32)cc1	0	0	0	0	0	0	-	-	-	-	-
O=C(Nc1ccc(Cl)cc1Cl)c1cc2ccccc2o1	0	58.8	0	0	0	0	0	0	0	0	0
O=C1C(=C(O)c2ccccc2)C(=O)c2ccccc21	74	0	0	0	66	0	0	0	0	0	0
Fc1ccc(-c2nnc(-c3ccc(Cl)cc3Cl)o2)cc1	74	92	0	72	0	0	60	65	86	79	0
O=C(NCCc1cnc[nH]1)c1ccc(-c2ccccc2)cc1	0	0	0	0	0	0	-	-	-	-	-
CN(C)c1ccc(N=Cc2nc(-c3ccccc3)oc2OC(=O)c2cccc(Cl)c2)cc1	64.3	71.9	0	0	0	0	0	0	0	0	0
c1ccc(SCc2nc3ccccc3s2)nc1	60	0	0	0	0	0	64	61	86	66	57
Nc1ccc(-c2cc(N)n(-c3ccccc3)n2)cc1	0	0	0	0	0	0	-	-	-	-	-
Cc1ccnc(SC2CC(=O)N(c3ccc(Cl)cc3)C2=O)n1 (stereo not given)	0	0	0	0	0	0	-	-	-	-	-
O=C(Nc1ccc(S(=O)(=O)NCCc2ccccc2)cc1)c1ccncc1	0	0	0	0	0	0	-	-	-	-	-
SMILES	SENP6 block	SENP7 block	Platelet DG rel	SENP8 block-1	SENP8 block-2	HSP90 inh	SENP8 conf	SENP6 confirm	SENP7 conf	Casp3 select	SENP luc ctr
O=C(O)CSc1nnc2n(-c3ccccc3)c(=O)c3ccccc3n12	0	0	0	0	0	0	-	-	-	-	-
COc1cc(/C=N/NC(=O)c2ccoc2C)cc(OC)c1OC	0	0	0	0	0	0	-	-	-	-	-
Cc1oc2ccc(OCc3ccc(Br)cc3)cc2c1C(=O)O	68	0	0	0	0	0	0	80	63	56	0
Cc1ccc(OCc2ccc(C(=O)N3CCCC3)o2)c([N+](=O)[O-])c1	0	0	0	0	0	0	-	-	-	-	-
c1coc(-c2cnc3ccccc3n2)c1	-	-	-	-	0	-	-	-	-	-	-
O=C(Nc1ccccc1Cl)c1cc2ccccc2o/c1=N\O	55.7	81.1	0	0	0	0	0	0	81.3	55.8	0
Cc1cc(C(=O)N2CCC2(C)C(=O)NS(=O)(=O)c2ccc(Cl)cc2)nn1C (stereo not given)	-	-	-	-	0	-	-	-	-	-	-
O=Cc1ccc(N2Cc3ccccc3C2)cc1	68	0	0	54	0	0	0	55	81	66	0
COc1ccc(-c2noc(Cc3ccccc3OC)n2)cc1	0	0	0	0	0	0	-	-	-	-	-
Cc1ccc(NC2=C/C(=N/S(=O)(=O)c3cccs3)c3ccccc3C2=O)cc1	77	69	0	0	94	0	0	54	0	0	0
O=C(O)c1ccc(/C=C2\SC(=S)N(Nc3ccccc3)C2=O)cc1	95	78	0	82	0	0	92	92	98	84	76
CC(NC(=O)c1ccco1)C(=O)N1CCCCC1 (stereo not given)	0	0	0	0	0	0	-	-	-	-	-
O=C(c1ccccc1)n1c2ccccc2c(=O)n1-c1ccccc1CCl	-	-	-	-	0	-	-	-	-	-	-
CCOc1ccc(/C=C/C(=O)c2ccccc2)cc1	76	83	0	70	0	0	0	83	88	0	80
CC(NCc1ccc(S(N)(=O)=O)cc1)C(=O)N1c2ccccc2CC1C (stereo not given)	0	0	0	0	0	0	-	-	-	-	-
CC(=O)NCC1(O)CCCC(C)C1 (stereo not given)	0	0	0	0	0	0	-	-	-	-	-
Nc1ccc(-c2nc3ccccc3[nH]2)cc1	70	65	0	0	0	0	0	0	83	82	66
c1csc(-c2cnc3ccccc3n2)c1	67	59	0	0	0	0	0	54	83	58	0
COc1cccc(Nc2nc(-c3ccc4c(c3)OCCO4)cs2)c1	55.0	0	0	0	0	0	0	0	68.6	0	0
Nc1nc(F)nc2c1ncn2[C@@H]1O[C@H](CO)[C@@H](O)[C@@H]1O	0	0	0	0	0	0	-	-	-	-	-
COC(=O)c1ccc(COc2c(F)c(F)cc(F)c2F)o1	0	0	0	0	0	0	-	-	-	-	-

From PubChem BioAssay
